Outcome and AC50 data for 29 compounds are collected here from PubChem BioAssay (EPA / NIEHS).

Inconclusive results are not listed. The source made the active and inactive calls. Rule for the calls: active = hit-call score of the fitted dose curve at least 0.9, where 1 is the maximum; inconclusive = response in the unintended direction; inactive = score below 0.9.

Sequence of Bile acid receptor (Homo sapiens) (Q96RI1 whole entry, looked up, the tested form may be a part): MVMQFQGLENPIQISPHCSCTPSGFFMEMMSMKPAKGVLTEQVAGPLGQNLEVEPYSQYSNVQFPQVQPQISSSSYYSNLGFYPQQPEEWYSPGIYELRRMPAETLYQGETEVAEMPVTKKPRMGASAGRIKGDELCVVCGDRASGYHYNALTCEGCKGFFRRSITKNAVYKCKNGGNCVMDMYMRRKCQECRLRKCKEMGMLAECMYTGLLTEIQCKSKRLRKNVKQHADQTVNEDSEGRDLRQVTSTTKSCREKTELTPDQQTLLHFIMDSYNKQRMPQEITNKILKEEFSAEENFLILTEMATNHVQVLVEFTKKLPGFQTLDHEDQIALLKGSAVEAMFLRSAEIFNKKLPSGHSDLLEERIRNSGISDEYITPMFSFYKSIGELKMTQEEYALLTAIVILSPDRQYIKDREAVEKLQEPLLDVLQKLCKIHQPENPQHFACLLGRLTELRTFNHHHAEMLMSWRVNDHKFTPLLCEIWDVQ

The target of the test is Bile acid receptor (Homo sapiens) (UniProt Q96RI1). The experiment in a line: OT_FXR_FXRSRC1_1440: Odyssey Thera (OT) 24-hour HEK293T Protein-Complementation Assay for Farnesoid X receptor/SRC-1 Co-activator (AID 2283384). The method, then:
OT_FXR_FXRSRC1_1440 is a cell-based assay that uses HEK293T, a human kidney cell line, with measurements taken at 24 hours after chemical dosing in a 384-well plate.OT_FXR_FXRSRC1_1440 is one of one assay component(s) measured or calculated from the OT_FXR_FXRSRC1_1440 assay. It is designed to make measurements of protein fragment complementation, a form of binding reporter, as detected with fluorescence intensity signals by Protein-fragment Complementation technology.Data from the assay component OT_FXR_FXRSRC1_1440 was analyzed into 1 assay endpoint. This assay endpoint, OT_FXR_FXRSRC1_1440, was analyzed in the positive analysis fitting direction relative to DMSO as the negative control and baseline of activity. Using a type of binding reporter, measures of receptor for gain-of-signal activity can be used to understand the binding at the pathway-level as they relate to the gene NR1H4. Furthermore, this assay endpoint can be referred to as a primary readout, because the performed assay has only produced 1 assay endpoint. To generalize the intended target to other relatable targets, this assay endpoint is annotated to the nuclear receptor intended target family, where the subfamily is non-steroidal.
Protein-fragment complementation assay, or PCA, is a method for the identification and quantification of protein-protein interactions. In the PCA, the proteins of interest ("bait" and "prey") are each covalently linked to fragments of a third protein (e.g. DHFR, which acts as a "reporter"). Interaction between the bait and the prey proteins brings the fragments of the reporter protein in close proximity to allow them to form a functional reporter protein whose activity can be measured.
In the case of `CCCCC/C=C\C/C=C\CCCCCCCC(=O)O`, the result was inactive. One may read the AC50 as the concentration at which the activity in the assay is half-maximal. On to `O=C(Nc1ccccc1)c1cc(Cl)ccc1O`, for which the AC50 was 17.5 µM (active). As to `CCCCCCCCCCCCCCCCCCOS(=O)(=O)O`, the outcome was inactive.

For the compound `CCCCNC(=S)NCCCC`, the compound was called inactive.

For `CCC(C)(O)CCCC(C)C` (centres undefined), the compound was called inactive.

With `CCCCCC(=O)OCC`, the call was inactive. On the same count and under the same terms, as for `Cc1ccc(C)c(OCCCC(C)(C)C(=O)O)c1`, the entry is “inactive”; as for `CCCCCCCCC(CO)CCCCCC` (centres undefined), “inactive”. Same read-out and setting: the same measure for `O=C(O)c1ccc2c(c1)C(=O)OC2=O`: “inactive”; for `CCCCNS(=O)(=O)c1ccccc1`: “inactive”; for `N#Cc1ccc(C(c2ccc(C#N)cc2)n2cncn2)cc1`: “inactive”. Same read-out and setting: as for `CCCCc1ccc(Cl)cc1`, the entry is “inactive”; as for `COc1ccc(C(=O)c2ccccc2)c(O)c1`, “inactive”; as for `CC(C)(C)C1CCC(=O)CC1`, “inactive”.

Regarding `Cc1cc(C)n(CO)n1`, the result was inactive.

Take `CC(CCC(=O)O)(c1ccc(O)cc1)c1ccc(O)cc1`: the compound was classed as inactive. On the same count and under the same terms, as for `Nc1ccc(C(=O)O)cc1`, the entry is “inactive”; as for `CCN1CN(CC)CN(CC)C1`, “inactive”. Take `Cc1ccc([N+](=O)[O-])cc1N`: the outcome was inactive. The same measure, in the same setting: as for `CC12CCC(CC1)C(C)(C)O2`, the entry is “inactive”; as for `CCc1occc(=O)c1O`, “inactive”. As to `CCC1COC(=O)O1` (centres undefined), the call was inactive. As for `CC(C)(C)NC(=O)[C@H]1CC[C@H]2[C@@H]3CC[C@H]4NC(=O)C=C[C@]4(C)[C@H]3CC[C@]12C`, the AC50 is 3.77 µM (active). As to `CCCCCCOC(=O)CCCCC(=O)OCCCCCC`, the compound was classed as inactive. Still for that read-out and setting: the same measure for `CN(C)Cc1cc(CN(C)C)c(O)c(CN(C)C)c1`: “inactive”. As to `O=C(OCc1ccccc1)c1ccc(O)cc1`, the AC50 was 50 µM (active). Take `CCOC(=O)C1=NOC(c2ccccc2)(c2ccccc2)C1`: the outcome was inactive. The same measure, in the same setting: the same measure for `CCC[Si](OC)(OC)OC`: “inactive”. Regarding `CCCCCCOc1ccc(N)cc1`, the AC50 was 14.3 µM (active).
